# Measured values reported in the OligoGym collection.
# Biological target: UBTD2
# Assay: pooled miR-30 sensor sort-seq; sequence = guide strand
# Settings: shRNA
# Further: reference of the scale not given here.
row,Sequence,sensor-assay potency score (higher = more potent)
1,TCGAACTTCATTTTGTCAGTGA,0.607
2,AACCTGTACAACATAGTCCTTT,0.105
3,TGTGCTGCGAACCACAAGCTTG,-1.41
4,TAACCTGTACAACATAGTCCTT,-0.877
5,TCTTGCTGCGTAGTTGTCCATC,-1.04
6,TACACTGGAAGCTGATATCTGT,0.00464
7,TATGTTTGCACCATCAATGATT,-0.561
8,TATGTCGCTCTTTTCCTCTATC,-0.749
9,TGGAATACTGTGTCTGTGCTGC,-0.0459
10,TACAACATAGTCCTTTGGGATC,-1.63
11,TTCATAGGGAATTTAGAGCAGT,-0.206
12,AAAACCACCGCTGACTACCTGG,-0.559

# Biological target: UBXN2A
# Assay: as above
# Settings: shRNA
row,Sequence,sensor-assay potency score (higher = more potent)
1,TTAAATTTCTGGACAATCCTTT,0.433
2,TTGATTGTTGATTATTACCAAG,-1.29
3,TTGTACTTATCTAAACATCTTC,-0.32
4,ATAACTTCTGAAATCGTCGTTG,0.446
5,TAATATATCTTGATAACTGGTA,0.173
6,TTTTATATTTACATCTACCTGT,0.256
7,TATATTTACATCTACCTGTTTC,-0.892
8,TTAATATATCTTGATAACTGGT,-0.45
9,TACATCTACCTGTTTCTTCTGT,0.409
